From PMC5540273 (PLoS ONE, 2017) come the findings set out here.

Test systems include HCK; HIPK1; HIPK2; HIPK3; HIPK4; HPK1; HUNK; ICK; IGF1R; INSRR; INSR; IRAK1; IRAK3; IRAK4; ITK.
What all share (conditions): concentration: 1 μM, replicates: in singlicate; n = 1
The test system of another assay is T1, HASPIN.
T1 construct: gene GSG2

In a further assay the test system is T2, IKK-alpha.
T2 construct: gene CHUK

For a further assay, the system named is T3, IKK-beta.
T3 construct: gene IKBKB

In the next assay the test system is T4, IKK-epsilon.
T4 construct: gene IKBKE

The subject of assay [1] is JAK1(JH1domain-catalytic).

Molecules are shown by their SMILES.
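Further: KINOMEscan kinase panel screen.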

As to `Cc1occc1-c1ncc(OC[C@@H](N)Cc2c[nH]c3ccccc23)cc1-c1ccc2[nH]nc(C)c2c1.O=C(O)C(F)(F)F` [GSK682037], the “%Inh” value stood at 65% in the assay on HASPIN; 0% in the assay with HCK; 0% in the assay on HIPK1; 0% in the assay with HIPK2; 7% with HIPK3; 35% with HIPK4. The “%Inh” value in the assay on HPK1 is reported as 90%; with HUNK, 79%; in the assay with ICK, 0%; in the assay on IGF1R, 7%; in the assay with IKK-alpha, 0%; in the assay with IKK-beta, 0%. The “%Inh” value in the assay with IKK-epsilon is on record as 0%; with INSRR, 9%; with INSR it was 9%; with IRAK1 it was 0%; in the assay with IRAK3, 0%; in the assay on IRAK4, 0%. Further, the “%Inh” value in the assay on ITK came out at 12%; in [1], 0%.
Consider `COCCOCCOc1cc2ncc3c4ccc(C#N)cc4[nH]c3c2cc1OC`, for which the “%Inh” value in the assay with HASPIN came out at 18%; in the assay on HCK, 4%; in the assay on HIPK1, 90.3%; with HIPK2 it was 87%; with HIPK3, 87%; in the assay with HIPK4, 32%. Also, the “%Inh” value in the assay with HPK1 is recorded as 7%; in the assay with HUNK it was 0%; with ICK, 41%; with IGF1R it was 2%; in the assay on IKK-alpha it was 30%; in the assay on IKK-beta, 30%. Further, the “%Inh” value stood at 60% in the assay on IKK-epsilon; 0% with INSRR; 0% with INSR; 96% in the assay with IRAK1; 75% in the assay on IRAK3; 99.9% with IRAK4. For the same molecule, the “%Inh” value in the assay on ITK is recorded as 39%; in assay [1], 0%.
Regarding `Cc1ccc(S(=O)(=O)Nc2ccc(Nc3nccc(Nc4cccc5[nH]ncc45)n3)cc2)cc1` [GSK581271], the “%Inh” value in the assay on HASPIN is listed as 0%; in the assay on HCK it was 0%; with HIPK1 it was 0%; with HIPK2, 0%; in the assay with HIPK3 it was 1%; with HIPK4, 0%. Besides, the “%Inh” value in the assay on HPK1 is on record as 23%; with HUNK, 2%; with ICK it was 0%; in the assay on IGF1R, 10%; in the assay with IKK-alpha, 10%; in the assay on IKK-beta it was 3%. The “%Inh” value in the assay on IKK-epsilon was 0%; in the assay with INSRR, 0%; in the assay on INSR, 0%; in the assay with IRAK1, 29%; in the assay on IRAK3, 62%; in the assay with IRAK4 it was 43%. For the same molecule, the “%Inh” value is reported as 29% in the assay on ITK and 44% in [1].
`O=C(Nc1cccc(-c2nn3ccccc3c2-c2ccnc(Nc3cccc(C(F)(F)F)c3)n2)c1)c1c(F)cccc1F` [GSK292658]: the “%Inh” value turned out to be 0% with HASPIN; 96.9% with HCK; 0% in the assay on HIPK1; 0% with HIPK2; 0% in the assay with HIPK3; 0% in the assay on HIPK4. Also, the “%Inh” value in the assay on HPK1 is 21%; in the assay on HUNK, 0%; in the assay with ICK, 0%; in the assay with IGF1R, 0%; with IKK-alpha it was 0%; in the assay with IKK-beta, 3%. In addition, the “%Inh” value with IKK-epsilon was found to be 1%; in the assay on INSRR it was 12%; in the assay on INSR, 16%; in the assay on IRAK1, 0%; in the assay on IRAK3 it was 0%; in the assay with IRAK4 it was 12%. The “%Inh” value in the assay with ITK turned out to be 6%; in assay [1], 0%.
For `Nc1ncc(-c2cccnc2)c2scc(-c3ccc4c(c3)CCN4C(=O)Cc3ccccc3)c12` [GSK683281], the “%Inh” value with HASPIN worked out at 0%; in the assay on HCK it was 25%; in the assay on HIPK1, 20%; with HIPK2, 0%; with HIPK3 it was 35%; in the assay with HIPK4, 0%. In addition, the “%Inh” value in the assay with HPK1 stood at 63%; with HUNK, 34%; in the assay with ICK, 8%; with IGF1R, 0%; in the assay on IKK-alpha, 0%; in the assay on IKK-beta, 11%. Besides, the “%Inh” value in the assay with IKK-epsilon is listed as 46%; in the assay with INSRR, 0%; in the assay with INSR, 0%; with IRAK1, 10%; in the assay with IRAK3 it was 17%; in the assay with IRAK4 it was 5%. Further, the “%Inh” value in the assay with ITK was found to be 18%; in [1], 19%.
Take `Cn1cc(-c2ccc3c(c2)CCN3C(=O)Cc2cccc(F)c2)c2c(N)ncnc21` [GSK2603358]: the “%Inh” value is on record as 0% in the assay on HASPIN; 13% in the assay with HCK; 0% in the assay with HIPK1; 0% in the assay with HIPK2; 8% in the assay with HIPK3; 0% in the assay on HIPK4. Moreover, the “%Inh” value with HPK1 is given as 57%; in the assay on HUNK, 13%; in the assay on ICK it was 0%; in the assay with IGF1R it was 23%; in the assay with IKK-alpha, 15%; in the assay with IKK-beta, 43%. In addition, the “%Inh” value in the assay with IKK-epsilon turned out to be 76%; with INSRR, 0%; in the assay on INSR it was 0%; with IRAK1, 41%; with IRAK3, 0%; in the assay on IRAK4, 22%. Besides, the “%Inh” value with ITK was found to be 11%; in [1], 18%.
For the molecule `Cl.Cl.NCC(NCc1ccc(-c2ccnc3[nH]ccc23)s1)c1ccccc1` (centres unmarked) [GSK1321565], the “%Inh” value in the assay on HASPIN turned out to be 99.8%; with HCK, 0%; in the assay with HIPK1, 53%; with HIPK2, 55%; in the assay on HIPK3, 71%; in the assay with HIPK4, 49%. The “%Inh” value in the assay with HPK1 came out at 66%; in the assay on HUNK, 0%; with ICK, 0%; in the assay with IGF1R it was 0%; in the assay with IKK-alpha, 68%; with IKK-beta, 74%. For the same molecule, the “%Inh” value came out at 39% in the assay on IKK-epsilon; 0% in the assay on INSRR; 0% in the assay on INSR; 71% in the assay with IRAK1; 20% in the assay on IRAK3; 7% in the assay with IRAK4. The “%Inh” value in the assay on ITK stood at 13%; in assay [1], 29%.
As to `CN1CCN(CCCNc2nccc(-c3c(-c4ccc(F)cc4)nn4cc(C(F)(F)F)ccc34)n2)CC1` [GW621581], the “%Inh” value in the assay with HASPIN stood at 0%; in the assay with HCK, 14%; with HIPK1 it was 0%; in the assay on HIPK2 it was 2%; in the assay with HIPK3 it was 0%; in the assay with HIPK4 it was 0%. For the same molecule, the “%Inh” value in the assay with HPK1 came to 30%; in the assay with HUNK, 0%; in the assay on ICK it was 0%; in the assay on IGF1R, 0%; in the assay on IKK-alpha, 35%; in the assay on IKK-beta it was 23%. For the same molecule, the “%Inh” value with IKK-epsilon is 0%; with INSRR, 0%; in the assay on INSR, 0%; with IRAK1, 0%; in the assay on IRAK3 it was 0%; with IRAK4, 7%. In addition, the “%Inh” value (in the assay with ITK; in [1]) was 0% in each case.
As for `C[C@@H]1CC[C@@H](C(=O)Nc2ccccc2)CN1c1cc(-c2ccc3c(N)n[nH]c3c2)nc(N)n1` [GSK2286062], the “%Inh” value in the assay with HASPIN was 5%; in the assay on HCK it was 0%; in the assay on HIPK1 it was 0%; with HIPK2 it was 0%; in the assay on HIPK3, 0%; with HIPK4, 25%. Also, the “%Inh” value in the assay with HPK1 came out at 36%; with HUNK, 11%; with ICK, 0%; in the assay with IGF1R it was 23%; in the assay on IKK-alpha it was 0%; with IKK-beta it was 0%. The “%Inh” value in the assay on IKK-epsilon was found to be 25%; in the assay on INSRR, 0%; in the assay with INSR, 25%; with IRAK1 it was 0%; with IRAK3, 0%; in the assay with IRAK4, 0%. Moreover, the results for the “%Inh” value (in the assay with ITK; in assay [1]) were 1% and 2%, respectively.
With `FC(F)(F)c1ccc(/C=C/c2cncnc2Nc2ccc3[nH]c(Cc4ccccc4)nc3c2)cc1` [GW709199], the “%Inh” value in the assay with HASPIN was 12%; with HCK, 14%; in the assay with HIPK1 it was 21%; with HIPK2, 0%; in the assay on HIPK3 it was 0%; in the assay with HIPK4 it was 13%. The “%Inh” value in the assay with HPK1 is given as 12%; in the assay with HUNK, 55%; with ICK it was 0%; in the assay with IGF1R, 0%; in the assay with IKK-alpha it was 0%; in the assay on IKK-beta it was 0%. Moreover, the “%Inh” value in the assay with IKK-epsilon was 0%; in the assay on INSRR, 0%; in the assay on INSR, 0%; with IRAK1 it was 2%; with IRAK3, 3%; in the assay on IRAK4 it was 0%. In addition, the “%Inh” value turned out to be 6% in the assay with ITK and 10% in assay [1].
